Vc quorum ag – inducers of Vibrio cholerae quorum light production without autoinducers, primary screen, BH1578 luxS cqsA deficient, single point | V. cholerae BH1578 lux reporter, luminescence, 6 h | activation, % at 18.7 µM | 350,000 tested, 0.16% active | AID 588436, 2011; in the data active means activation mostly above about 9.7%, no sharp cut-off
Yp Topo-I inh – Yersinia pestis topoisomerase I inhibitors, primary screen, biochemical, cleavage product accumulation, plate reader, single point | activity, % at 10 µM | DNA topoisomerase I (Yersinia pestis CO92) | AID 504884, 2011 | 360,000 tested, 0.064% active | Y. pestis Topo-I cleavage product accumulation; in the data active means activity above about 50%, passing the limit was not always enough
FadD28 FP inh – inhibitors of FadD28 bisubstrate probe binding, primary screen, biochemical, fluorescence polarization, single point; Mycobacterium tuberculosis FadD28 fatty-acid-AMP ligase; inhibition, % at 12.5 µM; 360,000 tested, 0.22% active; AID 588549, 2011; in the data active means inhibition above about 8.5%, passing the limit was not always enough
BioA inh – M. tuberculosis BioA enzyme inhibitors, primary screen, biochemical, plate reader, single point, HTS; 360,000 tested, 0.096% active; purified M. tuberculosis BioA enzyme; 7,8-diaminopelargonic acid synthase BioA (Mycobacterium tuberculosis); inhibition, % at 9.99 µM; in the data active means inhibition above about 40%
TcdB inh – TcdB glycohydrolase inhibitors, primary screen, biochemical, single point, plate reader; TcdB glycohydrolase enzymatic assay; 350,000 tested, 0.24% active; Toxin B (Clostridioides difficile), P18177; inhibition, % at 9.99 µM; AID 652162, 2013; in the data active means inhibition above about 10%
Each line names hits and unclear results; the compound was inactive in the other large screens; ! = not active in a repeat. Hits are enriched below; roughly 0.61% of the tested compounds scored in any of these assays.

CCc1noc(C)c1C(=O)NNC(=O)COc1ccc(C)cc1	FadD28 FP inh 20.2 (no result: BioA inh)
CCNC(=O)Nc1ccc2c(c1)C(=O)N(C)[C@H]1CC[C@@H](CC(=O)NCC3CC3)O[C@H]1CO2	none (no result: Vc quorum ag, Yp Topo-I inh, FadD28 FP inh, TcdB inh)
CN(C)C(/C=C/Nc1cccc(Br)c1)=C(C#N)C#N	none (no result: BioA inh)
COc1ccc(NC(=O)CN2C(=O)S/C(=C/c3cccn3-c3ccc(C(=O)O)cc3)C2=O)cc1	none
O=C(NCC[C@@H]1CC[C@@H](NS(=O)(=O)c2cccc(F)c2)[C@@H](CO)O1)C1CCOCC1	none (no result: Vc quorum ag, Yp Topo-I inh, FadD28 FP inh)
O=C(N/N=C/c1cn(Cc2cccc(F)c2)c2ccccc12)c1cc(O)cc(O)c1	FadD28 FP inh 17
CCCC(=O)Nc1ccc2c(c1)C(=O)N(C)[C@H]1CC[C@@H](CC(=O)O)O[C@@H]1CO2	none (no result: Vc quorum ag, Yp Topo-I inh, FadD28 FP inh)
C#Cc1ccc([C@H]2C=C(C(=O)Nc3ccccc3)O[C@@H](OCCCCO)C2)cc1	none (no result: Vc quorum ag, Yp Topo-I inh, FadD28 FP inh)
CCOC(=O)c1cc(C)sc1N1C(=O)C2C3C=CC(C3)C2C1=O (stereo not given)	Vc quorum ag 30.1 (no result: TcdB inh)
COc1ccc(NC(=O)Nc2ccc3c(c2)C(=O)N([C@@H](C)CO)C[C@H](C)[C@@H](CN(C)C(=O)Nc2ccc(F)cc2)O3)cc1	none (no result: Vc quorum ag, Yp Topo-I inh, FadD28 FP inh)
CC(=O)Nc1ccc(O)cc1	TcdB inh 24.5
Nc1nonc1-n1nnc(C(=O)N/N=C/c2cccc(F)c2)c1CN1CCCC1	Vc quorum ag 28.1
COC1=C(N)C(=O)c2nc(-c3nc(C(=O)O)c(C)c(-c4ccc(OC)c(OC)c4O)c3N)ccc2C1=O	Vc quorum ag 179 (no result: Yp Topo-I inh, FadD28 FP inh, TcdB inh)
CN1C(=O)c2cc(NC(=O)c3cnccn3)ccc2OC[C@H]2O[C@H](CC(=O)O)CC[C@H]21	none (no result: Vc quorum ag, Yp Topo-I inh, FadD28 FP inh)
Cc1cccn2c(=O)c3cc(C(=O)NC4CCCCC4)c(=N)n(CCN4CCOCC4)c3nc12	none (no result: BioA inh)
CCCCn1c(N)c(N(CC)C(=O)c2cccs2)c(=O)[nH]c1=O	TcdB inh 10.8
CC1(C)Cc2nc(Cl)c(C#N)cc2CO1	TcdB inh 10.1
CCCNC(=O)Nc1ccc2c(c1)C(=O)N(C)C[C@@H](OC)[C@H](C)CN(C(=O)c1ccccc1F)[C@@H](C)CO2	none (no result: Vc quorum ag, Yp Topo-I inh, FadD28 FP inh)
COc1cc(/C=N/NC(=O)CCN2CCCCC2)ccc1O	TcdB inh 10.2 (no result: BioA inh)
C[C@@H]1CN([C@H](C)CO)C(=O)c2cc(NC(=O)c3ccncc3)ccc2O[C@@H](C)CCCCO[C@@H]1CN(C)Cc1ccncc1	none (no result: Vc quorum ag, Yp Topo-I inh, FadD28 FP inh)
COc1ccccc1CN1[C@H](CO)[C@@H]2c3ccccc3N(C(=O)C3CCOCC3)C[C@@H]21	none (no result: Vc quorum ag, Yp Topo-I inh, FadD28 FP inh)
CC(=O)Nc1ccc(C)cc1	none
COc1ccc(NC(=O)CCCN2C(=O)/C(=C\c3ccco3)SC2=S)cc1	none (no result: TcdB inh)
O=C(C[C@@H]1CC[C@H]2NC[C@H](O)COC[C@@H]2O1)Nc1ccc(-c2ccccc2)cc1	none (no result: Vc quorum ag, Yp Topo-I inh, FadD28 FP inh)
Cc1ccc(NCCN(C)C)c2c(=O)c3cc(O)ccc3sc12	TcdB inh 21.3 (no result: BioA inh)
C/C(CC(=O)Nc1ccc([N+](=O)[O-])cc1)=N/NC(=O)C1C2CCCCC21 (stereo not given)	none
Fc1cccc(NC(=S)NNc2c3ccccc3nc3ccccc23)c1	TcdB inh 19.5 (no result: BioA inh)
O=C(O)c1cc(-c2ccco2)nc2ccc(Br)cc12	FadD28 FP inh 29.2! (no result: TcdB inh)
N#C/C(=C/C1=C(N2CCOCC2)C(=C/c2ccccc2)/CC1)C(=O)Nc1ccccc1F	FadD28 FP inh 9.9
COc1ccc(-c2csc(NC(=O)c3ccccc3F)c2C(=O)O)cc1	TcdB inh 10.6 (no result: BioA inh)
Nc1nonc1-n1nnc(C(=O)N/N=C/c2cccc(Cl)c2)c1CN1CCCC1	Vc quorum ag 32.0
C[C@@H]1CN([C@H](C)CO)C(=O)c2cc(NS(=O)(=O)c3ccc(Cl)cc3)ccc2O[C@H]1CN(C)Cc1ccc(C(=O)Nc2ccccc2N)cc1	none (no result: Vc quorum ag, Yp Topo-I inh, FadD28 FP inh, BioA inh)
CC(C(=O)Nc1ccc(C(=O)O)c(O)c1)N1C(=O)/C(=C\c2ccco2)SC1=S (stereo not given)	FadD28 FP inh 25 (no result: TcdB inh)
O=C(O)c1ccc(N/N=C/c2cn(Cc3ccccc3F)c3ccccc23)cc1	FadD28 FP inh 13
Cc1cc(Cl)ccc1OC(C)C(=O)Nc1ccccc1N1CCOCC1 (stereo not given)	Yp Topo-I inh 63 (no result: TcdB inh)
Cc1cccc(NC(=O)CN2C(=O)S/C(=C\c3cccn3-c3cccc(C(=O)O)c3)C2=O)c1	FadD28 FP inh 61.6
CN1CCN(C(=O)C[C@H]2CC[C@@H]3[C@@H](COc4ccc(NC(=O)c5cccs5)cc4C(=O)N3C)O2)CC1	none (no result: Vc quorum ag, Yp Topo-I inh, FadD28 FP inh)
COc1cc2c(cc1O)CC[n+]1cc3c(OC)c(OC)ccc3cc1-2	TcdB inh 13.5
CC(=O)Nc1cc(-c2ccc(F)cc2)[nH]n1	TcdB inh 10.6 (no result: BioA inh)
CO[C@H](CN(C)C(=O)c1cnccn1)[C@@H](C)CN([C@H](C)CO)S(=O)(=O)c1ccc(Cl)cc1	none (no result: Vc quorum ag, Yp Topo-I inh, FadD28 FP inh)
CC1=C(C(=O)Nc2ccccc2)C(c2ccc(O)cc2)N2C(=O)CSC2=N1 (stereo not given)	Vc quorum ag 23.1 (no result: TcdB inh)
CC(=O)C1=CCC(c2ccc(Br)cc2)N(S(=O)(=O)c2ccc(C)cc2)C1 (stereo not given)	none (no result: Vc quorum ag, Yp Topo-I inh)
COc1ccc(NC(=O)Nc2ccc3c(c2)C(=O)N([C@@H](C)CO)C[C@@H](C)[C@H](CN(C)C(=O)NC2CCCCC2)O3)cc1	none (no result: Vc quorum ag, Yp Topo-I inh, FadD28 FP inh)
C[C@H](CO)N1C[C@H](C)[C@@H](CN(C)C(=O)c2ccncc2)Oc2ncc(C#CC3CCCCC3)cc2C1=O	none (no result: Vc quorum ag, Yp Topo-I inh, FadD28 FP inh)
O=C(C1CCCC1)N1C[C@H]2[C@@H](c3ccccc31)[C@@H](CO)N2C(=O)c1ccccc1F	none (no result: Vc quorum ag, Yp Topo-I inh, FadD28 FP inh)
COc1ccc(-c2nc(-c3cccs3)c(-c3cccs3)[nH]2)cc1O	FadD28 FP inh 11.3 (no result: TcdB inh)
N[C@@H](Cc1cc(I)c(O)c(I)c1)C(=O)O	FadD28 FP inh 10.0
O=C(CN1C(=O)/C(=C/c2ccco2)SC1=S)Nc1ccc(C(=O)O)c(O)c1	FadD28 FP inh 23
COc1cccc(-c2cc(NC=O)c3ncc(-c4cccc(C(=O)N(C)C)c4)n3c2)c1	none
Cc1nnc(SCC(=O)N2c3ccccc3CC2C)s1 (stereo not given)	none (no result: TcdB inh)
O=C(C[C@@H]1CC[C@@H]2[C@H](COC[C@H](O)CN2Cc2ccc(C(F)(F)F)cc2)O1)N1CCc2ccccc2C1	none (no result: Vc quorum ag, Yp Topo-I inh, FadD28 FP inh)
CCC(=O)Nc1nnc(SCC(=O)N2c3ccccc3CC2C)s1 (stereo not given)	Vc quorum ag 16.7 (no result: TcdB inh)
O=C(Nc1cccnc1)c1ccc(-c2ccccc2)cc1	none (no result: BioA inh)
C[C@@H]1CN([C@H](C)CO)C(=O)Cc2cc(NC(=O)Cc3cn(C)c4ccccc34)ccc2O[C@@H]1CN(C)Cc1ccc(Cl)c(Cl)c1	none (no result: Vc quorum ag, Yp Topo-I inh, FadD28 FP inh)
CC(C)c1cn(CC[C@H]2CC[C@@H](NS(=O)(=O)Cc3ccccc3)[C@@H](CO)O2)nn1	none (no result: Vc quorum ag, Yp Topo-I inh, FadD28 FP inh)
Fc1ccc(/C=C\c2nccc3c2[nH]c2ccccc23)cc1	TcdB inh 12
NS(=O)(=O)c1cccc(NC(=O)c2ccc(NS(=O)(=O)c3cccc([N+](=O)[O-])c3)cc2)c1	TcdB inh 12.3

Source: PubChem (Broad Institute)
